# Results taken from PubChem BioAssay (NCATS).
# Results filed as inconclusive are left out. Calls of active or inactive are those of the source. Calls follow the shape of the dose curve; as a rule, active = well fitted cell-killing curve with a large enough effect; inconclusive = small, poorly fitted or top-dose-only effect, or effect the other way; inactive = no such curve, though single readings can be large or run the other way.
# Assay: Quantitative High-Throughput drug screen in 47 multiple myeloma cell lines against the NCATS MIPE library collection: OPM1_PLB cell viability assay (AID 1918989); also: nearly all actives have a fitted effect of over 40% in size
# Conditions: CellTiter-Glo, 48 h; series mostly up to 45.8 µM; viability (% of control): at the top concentration
# Excerpt: PI: Beverly A. Mock Ph.D.
# Laboratory of Cancer Biology and Genetics,
# Center for Cancer Research, National Cancer Institute,
# National Institute of Health, Bethesda, Maryland
# Drug resistance and disease progression are common in multiple myeloma (MM) patients, underscoring the need for new therapeutic combinations. […] We hypothesized that effective combinations would reduce MYC expression and enhance p16 activity. […] These preclinical data identify potentially useful drug combinations for evaluation in drug-resistant MM and reveal potential mechanisms of combined drug sensitivity.
# Described herein is the primary MIPE qHTS used to cherrypick compounds. Validated compounds were then further tested for potential synergistic activiy.
# [1] Peat TJ, Gaikwad SM, Dubois W, Gyabaah-Kessie N, Zhang S, Gorjifard S, Phyo Z, Andres M, Hughitt VK, Simpson RM, Miller MA, Girvin AT, Taylor A, Williams D, D'Antonio N, Zhang Y, Rajagopalan A, Flietner E, Wilson K, Zhang X, Shinn P, Klumpp-Thomas C, McKnight C, Itkin Z, Chen L, Kazandijian D, Zhang J, Michalowski AM, Simmons JK, Keats J, Thomas CJ, Mock BA. Drug combinations identified by high-throughput screening promote cell cycle transition and upregulate Smad pathways in myeloma. Cancer Lett. 2023 Aug 1;568:216284. doi: 10.1016/j.canlet.2023.216284. Epub 2023 Jun 24. PMID: 37356470; PMCID: PMC10408729.
# SEQUENCE No. (e.g., 1, 2, 3, etc.); […] (e.g., Cells, Incubation, Reagent, etc.); VALUE and DESCRIPTION.
# 1; Cells; 5 uL; white, solid bottom 1536-well Greiner assay plate.
# 2; Compounds; 23 nL; Kalypsis pin tool (Wako USA) equipped with a 1536-well pin head to transfer to the assay plates.
# 3; Incubation; 48 hours; 37C incubation.
# 4; Reagent;5uL; CellTiter Glo (Promega).
# 5; Detector; 425V; Luminescence; Viewlux PerkinElmer.
# NOTES (numbers refer to Sequence numbers above)
# 1. The cell-based screening methods employed in this study were like those previously published. Briefly, the corresponding myeloma cell lines were screened in 1,536-well plates with 500 cells, 5-uL per well for inhibition of cell viability (assessed by measuring ATP levels with CellTiterGlo).
# 2. NCATS MIPE 4.0 library of approved and investigational drugs were added using the Kalypsis pin tool. Wells treated with DMSO only for 100% viability and media only for 0% viability were used as controls.
# 3. The assay plates were covered and incubated for 48 hours in a 37C, 5% CO2 incubator with controlled humidity.
# 4. After 48 hours, CellTilter-GloTM luminescent substrate mix (Promega) reagent was added to the assay plate and plates we incubated for 5 min at room temperature.
# 5. Signal was measured as median relative luminescence units on a ViewLux (PerkinElmer) multiplate reader.
# [1] Heske CM, Davis MI, Baumgart JT, Wilson K, Gormally MV, Chen L, Zhang X, Ceribelli M, Duveau DY, Guha R, Ferrer M, Arnaldez FI, Ji J, Tran HL, Zhang Y, Mendoza A, Helman LJ, Thomas CJ. Matrix Screen Identifies Synergistic Combination of PARP Inhibitors and Nicotinamide Phosphoribosyltransferase (NAMPT) Inhibitors in Ewing Sarcoma. Clin Cancer Res. 2017 Dec 1;23(23):7301-7311. doi: 10.1158/1078-0432.CCR-17-1121. Epub 2017 Sep 12. PMID: 28899971; PMCID: PMC6636827.
# Potency is read from the fitted curve at half-maximal effect.
Compound,viability (% of control),Potency
OCc1ccccc1O[C@@H]1O[C@H](CO)[C@H](O)[C@H](O)[C@H]1O,160% (inactive),
O=C(C[C@@H]1CC=CCCC(=O)O[C@H](c2ccccc2)CNC1=O)NCc1ccc(Cl)cc1,123% (inactive),
Cn1cc(C[C@@H](N)C(=O)O)c2ccccc21,135% [at 23.2 µM] (inactive),
C[C@H](CCC(=O)O)[C@H]1CCC2C3C[C@H](O)[C@@H]4C[C@H](O)CC[C@]4(C)C3CC[C@@]21C (stereo not given in full),121% (inactive),
Cc1ccc2nc(NCCN)c3ncc(C)n3c2c1,,13.2 µM (active)
Nc1ccc(C(=O)Nc2cccc(-c3nc(N4CCOCC4)c4oc5ncccc5c4n3)c2)cn1,,1.48 µM (active)
Cc1cn([C@@H]2O[C@H](CO)[C@@H](O)[C@H]2F)c(=O)[nH]c1=O,112% (inactive),
O=C(CCCCCCC(=O)Nc1cccnc1)NO,,4.18 µM (active)
O=C(Nc1ccc(Oc2ccnc3[nH]ccc23)c(F)c1)c1cccn(-c2ccc(F)cc2)c1=O,111% (inactive),
COC(=O)[C@H](CCCN=C(N)N)NS(=O)(=O)c1ccc(C)cc1,137% (inactive),
CCOC(=O)C1=C(C)NC(=S)NC1c1cccc(O)c1 (stereo not given),,0.0296 µM (active)
C[C@H]1O[C@H](O[C@H]2[C@H](O)[C@@H](O)[C@@H](O[C@H]3[C@H](O)[C@@H](O)C(O)O[C@H]3CO)O[C@H]2CO)[C@H](O)[C@@H](O)[C@H]1N[C@H]1C=C(CO)[C@@H](O)[C@H](O)[C@@H]1O (stereo not given in full),154% (inactive),
O=c1[nH]c(=O)n([C@H]2C[C@@H](O)[C@@H](CO)O2)cc1C=CBr,,0.105 µM (active)
Oc1cc(-c2nc(-c3ccccc3)[nH]c2-c2ccncc2)ccc1Cl,,14.8 µM (active)
FC(F)c1nc2ccccc2n1-c1nc(N2CCOCC2)nc(N2CCOCC2)n1,,0.469 µM (active)
O=c1c(O)c(-c2ccc(O)c(O)c2)oc2cc(O)ccc12,,18.7 µM (active)
CC(C)(O)[C@H]1CC[C@@](C)([C@H]2[C@@H](O)C[C@@]3(C)[C@@H]4C[C@H](O[C@@H]5O[C@H](CO)[C@@H](O)[C@H](O)[C@@H]5O)[C@H]5C(C)(C)[C@@H](O[C@@H]6OC[C@@H](O)[C@H](O)[C@@H]6O)CC[C@@]56C[C@@]46CC[C@]23C)O1,,16.6 µM (active)
O=C(O)c1ccc(Nc2ncc3c(n2)-c2ccc(Cl)cc2C(c2c(F)cccc2F)=NC3)cc1,,5.9 µM (active)
Nc1ccn(C2CO[C@H](CO)O2)c(=O)n1 (stereo not given in full),134% (inactive),
c1cc(CN2CCCNCCNCCCNCC2)ccc1CN1CCCNCCNCCCNCC1,144% (inactive),

Compound,viability (% of control),Potency
C=C[C@@H]1CN2CCC1C[C@H]2[C@H](O)c1ccnc2ccc(OC)cc12 (stereo not given in full),86.6% (inactive),
CC(C(C)N1CC(=O)NC(=O)C1)N1CC(=O)NC(=O)C1 (stereo not given),123% (inactive),
C[C@H]1COc2c(N3CCN(C)CC3)c(F)cc3c(=O)c(C(=O)O)cn1c23,145% (inactive),
CN1C(C(=O)Nc2ccccn2)=C(O)c2sc(Cl)cc2S1(=O)=O,,4.18 µM (active)
Cc1cc(-c2nnc3n2CCCCC3)c(C)n1-c1ccccc1,116% (inactive),
Cn1cc(-c2ccc3ncc(Cc4ccc5ncccc5c4)n3n2)cn1,111% (inactive),
CC(N[C@H]1CCCC[C@H]1NC(=O)c1ccc(Cl)cc1)c1cccc2ccccc12 (stereo not given in full),117% (inactive),
C#C[C@]1(O)CC[C@@H]2[C@@H]3CCc4cc(O)ccc4[C@H]3CC[C@@]21C,,23.5 µM (active)
CS(=O)(=O)N1CCc2c(-c3cnc(N)nc3)nc(N3CCOCC3)nc21,,0.332 µM (active)
COC1=C2C[C@@H](C)C[C@H](OC)[C@@H](O)[C@@H](C)C=C(C)[C@H](OC(N)=O)[C@@H](OC)C=CC=C(C)C(=O)NC(=CC1=O)C2=O,,0.418 µM (active)
COc1cc(OC)c(NC(=O)Nc2cc(C)on2)cc1Cl,145% (inactive),
Nc1ncn([C@@H]2O[C@H](CO)[C@@H](O)[C@@H]2O)c(=O)n1,,11.8 µM (active)
CC1(C)[C@H](O[C@H]2O[C@H](C(=O)O)[C@@H](O)[C@H](O)[C@H]2O[C@@H]2O[C@H](C(=O)O)[C@@H](O)[C@H](O)[C@H]2O)CC[C@@]2(C)[C@H]1CC[C@]1(C)[C@H]2C(=O)C=C2[C@H]3C[C@@](C)(C(=O)O)CC[C@]3(C)CC[C@]21C,165% (inactive),
NC1=N[C@H]2[C@H](CS[C@H]2CCCCC(=O)O)N1,117% [at 23.2 µM] (inactive),
COc1ccc(S(=O)(=O)Nc2cc(-c3c(O)ccc4ccccc34)c(O)c3ccccc23)cc1,,9.35 µM (active)
CC1(C)O[C@@H]2C[C@H]3[C@@H]4CCC5=CC(=O)C=C[C@]5(C)[C@@H]4[C@@H](O)C[C@]3(C)[C@]2(C(=O)CO)O1,,7.43 µM (active)
C[C@@H](NCc1cc2ccccc2[nH]1)c1cccc2ccccc12,90.6% (inactive),
COc1ccc(Nc2cc(-c3cnc(N)nc3)nc(N3CCOCC3)n2)cn1,,3.72 µM (active)
O=C(Nc1nnc(-c2ccco2)o1)c1cc(-c2ccccc2)nc2ccccc12,,20.9 µM (active)
Nc1nc(=O)n([C@H]2CSC(CO)O2)cc1F (stereo not given in full),114% (inactive),
